A selection: hits, their analogues and other compounds. The true share with any hit is near 2%.
MCL1 BIM primary = inhibitors of MCL1 binding to BIM-BH3, primary screen, biochemical, fluorescence polarization; Induced myeloid leukemia cell differentiation protein Mcl-1 (Homo sapiens), Q07820; GST-MCL1 / FITC-Bim-BH3 fluorescence polarization; inhibition, % at 10.9 µM; actives 0.68% (n = 320,000); AID 2057, 2009;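 active = inhibition above the mean inhibition of all tested compounds plus 3 SD, set per campaign, cut at about 40% in these data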;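 also: higher means more loss of mP so more displacement of Bim peptide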
Target sequence (Q07820 whole entry, looked up): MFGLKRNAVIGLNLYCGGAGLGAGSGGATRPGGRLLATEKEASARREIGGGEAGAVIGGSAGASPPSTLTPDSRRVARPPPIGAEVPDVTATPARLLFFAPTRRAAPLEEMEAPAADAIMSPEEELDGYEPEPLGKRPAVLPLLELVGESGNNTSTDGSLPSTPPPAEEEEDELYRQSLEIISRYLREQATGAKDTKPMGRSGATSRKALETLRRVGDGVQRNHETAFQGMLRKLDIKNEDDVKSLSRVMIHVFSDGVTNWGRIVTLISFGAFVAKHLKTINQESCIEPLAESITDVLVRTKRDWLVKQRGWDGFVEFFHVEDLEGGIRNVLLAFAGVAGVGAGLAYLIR
Mcl1 Noxa PPI = Mcl-1/Noxa binding inhibitors, primary screen, biochemical, TR-FRET, 1536-well; Induced myeloid leukemia cell differentiation protein Mcl-1 (Homo sapiens), Q07820; TR-FRET Mcl-1/Noxa peptide binding, 2 h; inhibition, % at 21.7 µM; actives 1.5% (n = 220,000); AID 1022, 2008;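 active = compounds that cut the protein-peptide binding signal by more than 50% relative to plate controls in a single-dose test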;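 also: His-tagged Mcl-1 with rhodamine Noxa BH3 peptide and terbium anti-His antibody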
Bim-Mcl-1 = inhibitors of Bim peptide binding to Mcl-1, primary screen, biochemical, bead-based flow cytometry, multiplex; inhibition, % at 10 µM; Induced myeloid leukemia cell differentiation protein Mcl-1 (Homo sapiens), Q07820; AID 1009, 2008; actives 0.1% (n = 190,000); Bim peptide-Mcl-1 binding; in the data active = inhibition above about 40%
Mcl1 Bid PPI = Mcl-1/Bid binding inhibitors, primary screen, biochemical, TR-FRET, 1536-well; inhibition, % at 21.7 µM; TR-FRET Mcl-1/Bid-Dy647 peptide binding; Induced myeloid leukemia cell differentiation protein Mcl-1 (Homo sapiens), Q07820; actives 0.97% (n = 220,000);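 active = compounds that cut the binding signal by more than half at the single screening dose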;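 also: His-tagged Mcl-1 with europium anti-His antibody binding Bid BH3 peptide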
Numbers stand for hits; – = inactive; · = not tested or not shown; ! = a repeat was not active.

SMILES	MCL1 BIM primary	Mcl1 Noxa PPI	Bim-Mcl-1	Mcl1 Bid PPI
OCC(Br)CBr (stereo unspecified)	–	·	·	·
CC(Cc1ccccc1)NCc1ccccc1O (stereo unspecified)	–	–	–	–
CCC1(c2ccccc2)C(=O)N(COC)C(=O)N(COC)C1=O	–	52	–	–
Cc1nc2c(=O)n(C)c(=O)nc-2n(C)n1	–	–	–	–
CCCOP(=O)(OCCC)C(NC(=O)c1ccccc1)=C(Cl)Cl	–	–	–	91
CCOc1ccc(N2C(=O)/C(=C/c3ccc(C)o3)C(=O)NC2=S)cc1	–	·	·	·
CN(C=O)CP(=O)(O)CN(C)C=O	–	–	–	60
CCN1C(=O)/C(=C/c2ccc3c(c2)CCN3CCCCl)C(=O)NC1=S	–	81	–	–
COC(=O)C1=C(c2cccc(C#N)c2)C[C@@H]2CC[C@H]1N2C(=O)NC1CCCCC1	–	·	·	·
CCC1(c2ccc(N)cc2)CCC(=O)NC1=O (stereo unspecified)	–	·	·	·
O=c1[nH]c(O)c(/C=C2/C=CC(c3cc(Cl)ccc3Cl)=N2)c(=O)[nH]1	–	–	·	67
c1ccc2c(c1)CNc1ccccc1O2	–	–	–	–
O=C1NC(=O)N(Cc2ccccc2)C(=O)/C1=C/c1cnc(-c2ccccc2)nc1	–	51	–	–
Cc1ccc2c(c1)=NC(=O)/C(=C/c1c(O)[nH]c(=O)[nH]c1=O)C=2	–	–	·	–
CC1CCN(S(=O)(=O)c2ccc(NN=C(C#N)C#N)cc2)CC1	–	–	–	–
CN1CCC(N(C)c2ncnc3ccc(Br)cc23)CC1	·	–	–	–
O=c1[nH]c(O)c(N=Nc2cc([N+](=O)[O-])ccc2O)c(=O)[nH]1	–	–	–	–
CC(Cc1ccccc1)NCC(=O)Nc1cc(N(C)C)nc2ccccc12 (stereo unspecified)	–	–	·	72
Cc1ccc2c(c1)=C/C(=C\c1c(O)[nH]c(=S)[nH]c1=O)C(=O)N=2	–	57	–	–
COc1ccc(NC(=O)c2cn(CCC#N)nc2-c2cccc(Br)c2)cc1	–	·	·	·
c1cncc(C2Nc3cccc4cccc(c34)N2)c1	–	79	·	–
Cc1ccc(-c2nc(N(C)C3CCN(C)CC3)c3ccccc3n2)cc1	–	63	–	–
CN1CCN2c3ccc(N)cc3CC3(C(=O)NC(=O)NC3=O)C2C1 (stereo unspecified)	·	–	·	97
Cc1ccc(-n2nc(C)cc2NC(=O)COc2cc(C)cc3oc(=O)c4c(c23)CCC4)cc1	–	106	–	–
NC1CCc2cc(O)c(O)cc2C1 (stereo unspecified)	–	·	·	·
SMILES	MCL1 BIM primary	Mcl1 Noxa PPI	Bim-Mcl-1	Mcl1 Bid PPI
O=C1NC(=O)N(Cc2ccco2)C(=O)/C1=C/C=C/c1ccco1	–	52	·	–
COc1cc(N2CCOCC2)ccc1C=C1C(=O)NC(=O)NC1=O	–	–	42	–
O=P1(Oc2ccccc2)OCCCS1 (stereo unspecified)	–	–	·	–
CNC(=O)OCc1n(C)cc[n+]1C	–	–	–	87
CCOP(=O)(OCC)C(NC(=O)c1ccc(Cl)cc1)=C(Cl)Cl	–	·	–	–
O=C1NC(=O)C2(Cc3ccccc3N3CCCC32)C(=O)N1 (stereo unspecified)	–	–	–	–
Cc1cc(OCC(=O)O)c2c3c(c(=O)oc2c1)CCCC3	–	–	–	–
Cn1c(O)c(C=Nc2ccc(F)cc2)c(=O)[nH]c1=O	–	·	·	·
CC(C)(C)N1C(=O)NC(=O)/C(=C\c2ccc3c(c2)CCN3CCCCl)C1=O	–	–	·	–
O=C1NC(=O)N(Cc2ccccc2)C(=O)/C1=C\C=C\c1ccco1	–	–	–	–
Cc1ccc(N2C(=O)/C(=C/c3ccc(CN(CCC#N)S(C)(=O)=O)o3)C(=O)NC2=S)cc1C	–	66	–	–
O=C1CCCC2=C1C(c1cccnc1)Nc1ccccc1N2 (stereo unspecified)	–	–	–	–
CCn1nc(-c2ccccc2)nc2c(=O)n(C)c(=O)nc1-2	148	–	–	–
Cc1cc(N2CCCCC2)ccc1C=C1C(=O)N(C)C(=S)N(C)C1=O	–	68	–	–
CCN1C(=O)N(CC)C(=O)C2(Cc3ccccc3N3CCN(c4ccccc4)CC32)C1=O (stereo unspecified)	–	–	·	–
COc1ccc(P2(=O)Nc3ccccc3N2)cc1	52	–	–	–
CC(C)(C)n1c(O)c(C=Nc2ccc3c(c2)CCC3)c(=O)[nH]c1=O	–	71	–	–
N#CC(C#N)=NNc1ccc(S(N)(=O)=O)cc1	–	88	·	–
CC(C(=O)c1c[nH]c2ccccc12)N1CCN(C(=O)c2ccco2)CC1 (stereo unspecified)	–	–	·	–
CC(C)c1ccc(N2C(=O)NC(=O)/C(=C/c3cnc(-c4ccccc4)nc3)C2=O)cc1	–	61	–	–
CN1C(=O)N(C)C(=O)C2(Cc3cc(N)ccc3N3CCN(c4ccccc4F)CC32)C1=O (stereo unspecified)	–	57	–	91
ClC1=C(Cl)C2(Cl)C3C(Cl)C=CC3C1(Cl)C2(Cl)Cl (stereo unspecified)	–	·	·	·
Cc1cccc(N2C(=O)/C(=C/c3ccc(CN(CCC#N)S(C)(=O)=O)o3)C(=O)NC2=S)c1	–	53	–	–
CNCC(O)c1cc(OCc2ccccc2)c(OCc2ccccc2)cc1F (stereo unspecified)	–	·	·	·
CN1c2ccccc2Oc2ccccc21	–	69	–	–
SMILES	MCL1 BIM primary	Mcl1 Noxa PPI	Bim-Mcl-1	Mcl1 Bid PPI
Cc1ccc(/C=C2\C(=O)NC(=S)N(c3cccc(F)c3)C2=O)o1	–	·	·	·
CNC(=O)OCCc1nccn1C	–	–	–	–
O=C1NC(=S)N(C2CC2)C(=O)/C1=C/c1ccc2c(c1)CCN2CCCCl	–	109	–	88
Cc1nc2ccccc2c(=O)n1-c1ccc(Br)cc1[N+](=O)[O-]	–	–	–	–
Cc1ccc(OCCOc2cccc(C=C3C(=O)NC(=O)NC3=O)c2)c(C)c1	–	·	·	·
COc1cc2nc(N3CCN(C(=O)c4ccco4)CC3)nc(N)c2cc1OC	–	58!	–	67!
O=C1NC(=S)N(c2ccc(F)cc2)C(=O)/C1=C\c1ccoc1	·	79	–	–
COC(=O)C1=C(c2ccc(OC(F)(F)F)cc2)C[C@@H]2CC[C@H]1N2C(=O)NC(C)C	–	·	·	·
CC(=O)OC1N=C(c2ccccc2Cl)c2cc(Br)ccc2N(C)C1=O (stereo unspecified)	–	–	·	–
CC(=O)N1N=C2C3CCN(CC3)C2C1c1ccc(Br)cc1 (stereo unspecified)	–	–	·	–
CC1N=C(c2ccccc2)c2cc(Br)ccc2NC1=O (stereo unspecified)	–	·	·	·
CCN1C[C@]2(COC)CC[C@H](OC)[C@@]34C5C[C@H]6C(=O)C5[C@](O)(C[C@H]6OC)[C@@](O)(C(OC)C23)[C@@H]14 (stereo partly specified)	–	·	·	·
O=C1NC(=O)N(Cc2ccc(F)cc2)C(=O)/C1=C\c1ccoc1	–	–	·	–

Screening results deposited in PubChem BioAssay by several laboratories.
